A selection: hits, their analogues and other compounds. The true share with any hit is near 1.5%.
RAD54 inh: RAD54 (human) branch migration inhibition; RAD54 Holliday junction branch migration, FAM/BHQ fluorescence; inhibition, % at 10.4 µM; 360,000 compounds, 0.14% hits;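 active = mean normalized replicate activity at least 40 and at least half of replicates scoring 40 or more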;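 also: 0% = median of neutral control wells and 100% = median of positive control wells; inhibitors cause a drop in the FAM fluorescence signal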
miR122 inh: inhibitors of miR-122 in Huh7 cells. Huh7 miR-122 Renilla luciferase sensor, 48 h; neutral wells = 0, positive control = 100. activation (reporter increase), % at 12.5 µM. 340,000 compounds, 0.3% hits. AID 602342;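 active = mean replicate activation score at least 90 and every replicate individually at or above 90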;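 also: higher luciferase means less miR-122 activity so hits act as miR-122 inhibitors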
Glyco luc inh: N-linked glycosylation inhibition. 360,000 compounds, 0.23% hits. reporter increase, % at 12.5 µM. D54 ERlucT glycosylation luciferase reporter, 24 h; percent of 100 nM tunicamycin response;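 active = mean luciferase reporter signal, scaled so untreated is 0 and the glycosylation-blocking control 100, at or above a set limit in every replicate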;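 also: luciferase carries N-glycosylation sites so blocking glycosylation raises the light; 0% = median of neutral control wells and 100% = median of 100 nM tunicamycin wells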
DNA FID counter: fluorescent intercalator displacement, NS3 helicase counter-screen; DNA fluorescent intercalator displacement, fluorescence; inhibition, % at 7.9 µM; 290,000 compounds, 0.17% hits; AID 1845; in the data active = inhibition above about 37%;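 also: 0% = vehicle and 100% = reference compound; higher means more ethidium bromide displaced from hairpin DNA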
CendR NRP1 mod: modulators of CendR peptide binding to human neuropilin-1. O14786. FAM-RPARPAR peptide binding to NRP-1, fluorescence polarization. inhibition, % at 25 µM. 360,000 compounds, 0.85% hits. AID 602438;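 active = inhibition or corrected inhibition above about 18%, plus a signal ratio from 0.5 to 1.5, limit read from the data, passing the limit was not always enough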
RAD52 inh: RAD52 (human) annealing inhibition; P43351; recombinant RAD52 DNA annealing, FRET fluorescence; inhibition, % at 18.7 µM; 360,000 compounds, 0.46% hits; AID 651710;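 active = every replicate showing at least 50% inhibition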
Target sequence (P43351 whole entry, looked up): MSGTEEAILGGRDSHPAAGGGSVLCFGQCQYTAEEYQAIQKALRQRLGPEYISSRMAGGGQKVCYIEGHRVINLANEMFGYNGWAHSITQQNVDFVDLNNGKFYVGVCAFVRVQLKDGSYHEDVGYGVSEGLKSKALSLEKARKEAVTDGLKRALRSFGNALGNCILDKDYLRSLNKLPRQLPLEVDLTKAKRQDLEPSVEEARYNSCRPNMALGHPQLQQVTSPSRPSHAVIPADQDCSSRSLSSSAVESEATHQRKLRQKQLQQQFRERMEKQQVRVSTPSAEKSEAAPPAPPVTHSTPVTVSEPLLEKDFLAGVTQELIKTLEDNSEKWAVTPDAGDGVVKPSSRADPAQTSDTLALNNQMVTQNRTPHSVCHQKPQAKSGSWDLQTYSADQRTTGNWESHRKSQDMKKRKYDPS
Active calls of the source: *; ! = a repeat was not active; [ ] = another dose, or the depositor's remark.

`CC(=O)N1c2c(cc(Br)cc2S(=O)(=O)NCC2COc3ccccc3O2)CC1C` (configuration not stated) gave RAD54 inh 5.8, miR122 inh 119.7*, Glyco luc inh -2.7, DNA FID counter -21.8 and CendR NRP1 mod 8.8.
CC(=O)c1cccc(NC(=O)NCc2cccs2)c1 was read as RAD54 inh -12.5, miR122 inh 103.3*, Glyco luc inh -0.2, DNA FID counter 0.1 and CendR NRP1 mod 4.2.
Screening NC(=O)CC(NC(=O)Cc1ccc(Cl)cc1)c1ccc(NCC2CC2)c([N+](=O)[O-])c1 (configuration not stated) returned RAD54 inh -9.8, miR122 inh 16.3, Glyco luc inh 43.1*, CendR NRP1 mod -6.7 and RAD52 inh -96.1.
COc1ccccc1NC(=S)NNC(=O)c1ccccc1Br was read as Glyco luc inh 0.3, DNA FID counter -4.3, CendR NRP1 mod 20.7* and RAD52 inh -8.0.
For Cc1ccc(S(=O)(=O)N2[C@@H]3CNC[C@H]2C3c2ccc(-c3cccc(C#N)c3)cc2)cc1 (some centres not stated) the results were RAD52 inh 52.7*!.
For C[C@@H]1CN([C@H](C)CO)C(=O)c2cc(C#Cc3ccccc3F)cnc2O[C@H]1CN(C)S(C)(=O)=O the results were RAD54 inh -0.7, miR122 inh -0.6[16.7 µM] and RAD52 inh -2.1.
Cc1ccc(S(=O)(=O)N/N=C\c2cn(CC(N)=O)c3ccccc23)cc1C was read as RAD54 inh -12.2, Glyco luc inh -1.0, DNA FID counter -17.9, CendR NRP1 mod 25.2* and RAD52 inh -30.7.
For OC[C@H]1[C@H](c2ccc(C#CC3(O)CCCC3)cc2)[C@@H]2CN(Cc3cccnc3)CCCCN12 the results were RAD54 inh 8.5, miR122 inh -1.5[16.7 µM] and RAD52 inh -4.9.
`CN1C(=O)c2cc(NC(=O)Cc3ccccc3)ccc2OC[C@@H]2O[C@@H](CC(=O)NCc3ccc(Cl)cc3)CC[C@@H]21` gave RAD54 inh 3.6 and miR122 inh 233.3*[16.7 µM].
For COCCNC(=O)c1cc2c(c(-c3cccc(C4=CCCCC4)c3)n1)[C@@H](CCO)N([S@](=O)C(C)(C)C)C2 the results were RAD52 inh -19.4.
O=C(C[C@H]1C=C[C@H](NC(=O)C2CC2)[C@H](CO)O1)NC1CCC1 was read as miR122 inh -6.5[16.7 µM].
Screening CCN(CC)C(=O)CSc1nc2nc(C)cc(C)c2c(=O)[nH]1 returned RAD54 inh 2.1, miR122 inh -3.5, Glyco luc inh 2.2, DNA FID counter -3.5 and CendR NRP1 mod 5.0.
O=C(C[C@H]1CC[C@@H](NC(=O)C2CCC2)[C@H](CO)O1)NCCCN1CCOCC1 was read as RAD54 inh -4.0 and RAD52 inh 2.7.
`O=C(N/N=C/c1cc(Br)c(Br)o1)c1cccnc1` gave Glyco luc inh 5.0, DNA FID counter -0.2 and CendR NRP1 mod 31.2*.
Screening Cc1ccc(S(=O)(=O)Nc2ccc3c(c2)CCC3)cc1 returned RAD54 inh -12.1, miR122 inh 167.3*, Glyco luc inh -5.8, DNA FID counter -12.8 and CendR NRP1 mod 3.2.
For CN(c1ccc(C(=O)N2CCCCC2)cc1)S(=O)(=O)c1cccs1 the results were RAD54 inh 4.3, miR122 inh 2.1, Glyco luc inh 0.6, DNA FID counter -22.1, CendR NRP1 mod 4.8 and RAD52 inh -5.8.
NC(=O)Cn1cc(/C=N\NS(=O)(=O)c2ccc(Cl)cc2)c2ccccc21 was read as RAD54 inh -5.0, miR122 inh 127.8*, Glyco luc inh -0.3, DNA FID counter -3.6, CendR NRP1 mod 10.2 and RAD52 inh -11.1.
Screening CCC(C)(C)C(=O)Nc1ccc(C(N)=O)cc1 returned RAD54 inh 1.2, miR122 inh -9.3, Glyco luc inh 0.5, DNA FID counter 0.4 and CendR NRP1 mod 18.2.
`COc1ccc(C(=O)NCCn2cc(SCC(=O)Nc3nnc(C)s3)c3ccccc32)cc1` gave miR122 inh 1.1, Glyco luc inh -5.7, DNA FID counter -26.4, CendR NRP1 mod 24.2* and RAD52 inh -18.4.
`COc1cc(OC)cc(C(=O)N2CCCC(Nc3ccc(F)cc3)C2)c1` (configuration not stated) gave RAD54 inh 1.9, miR122 inh -0.3, Glyco luc inh 2.1, DNA FID counter -30.3, CendR NRP1 mod 22.4* and RAD52 inh -12.0.
Screening CN(C)CC(=O)Nc1ccc2c(c1)[C@@H]1C[C@@H](CC(=O)NCc3ccc4c(c3)OCO4)O[C@H](CO)[C@@H]1O2 returned RAD54 inh 3.1, miR122 inh -3.7[16.7 µM] and RAD52 inh 3.2.
For CCN(CC)CCn1c2ccccc2c2cnc(N=CN(C)C)c(C#N)c21 the results were RAD54 inh 96.6*, Glyco luc inh inconclusive, DNA FID counter 22.1 and CendR NRP1 mod -2.1.
C[C@@H]1CN([C@@H](C)CO)C(=O)c2cccc(NC(=O)C3CCOCC3)c2O[C@H]1CN(C)C(=O)Nc1ccc2c(c1)OCO2 was read as RAD54 inh -2.5, miR122 inh -3.6[16.7 µM] and RAD52 inh -14.0.
Screening CC(Oc1ccc2c3c(c(=O)oc2c1)CCC3)C(=O)NC1CCN(Cc2ccccc2)CC1 (configuration not stated) returned RAD54 inh -6.6, miR122 inh -3.4, Glyco luc inh -2.6, DNA FID counter 10.9, CendR NRP1 mod 18.0* and RAD52 inh -7.0.
For CN1C(=O)c2cc(NC(=O)Cc3cccs3)ccc2OC[C@H]2O[C@H](CC(=O)NCc3ccc(-c4ccccc4)cc3)CC[C@@H]21 the results were RAD54 inh 0.2, miR122 inh -18.3[16.7 µM] and RAD52 inh 3.3.
Screening C[C@@H]1CN([C@@H](C)CO)C(=O)c2cc(C#CCN(C)C)cnc2O[C@H]1CN(C)C returned RAD54 inh -7.9, miR122 inh 6.9[16.7 µM] and RAD52 inh -1.4.
`CCC(=O)N1C[C@H](C)[C@H](OC)CN(C)C(=O)c2cc(NC(=O)C3CCOCC3)ccc2OC[C@@H]1C` gave RAD54 inh 8.6 and RAD52 inh 3.2.
For C[C@@H]1CN([C@@H](C)CO)C(=O)Cc2cc(NS(=O)(=O)c3ccccc3)ccc2O[C@@H]1CN(C)Cc1ccc(Cl)c(Cl)c1 the results were RAD54 inh 1.1, miR122 inh 2.5[16.7 µM] and RAD52 inh -15.1.
For CCCCCc1cc(=O)oc2c(C(CCN(CC)CC)c3cc(OC)c(OC)c(OC)c3)c(OC)cc(OC)c12 (configuration not stated) the results were RAD54 inh 20.7, miR122 inh -24.7, Glyco luc inh -4.2, CendR NRP1 mod 21.1 and RAD52 inh 57.5*.
`c1ccc2c(c1)CCCN2Cc1nnnn1CC1CCCO1` (configuration not stated) gave RAD54 inh -36.0, miR122 inh -9.0, Glyco luc inh 0.4, DNA FID counter 1.0 and CendR NRP1 mod 23.8*.

From PubChem
